The source of these data is PubChem BioAssay (EPA / NIEHS).

Several values for one entry are separate records, joined by “and”; a condition that tells them apart may be missing. Equal values may be shown once. Records with an inconclusive call do not appear. Where a structure was tested more than once in an assay, its records may differ in their call. Activity calls are given as the source filed them. The calls were made as follows: active = hit-call score of the fitted dose curve at least 0.9, where 1 is the maximum; inconclusive = response in the unintended direction; inactive = score below 0.9.

The target of the assay is Retinoic acid receptor RXR-alpha (Homo sapiens) (UniProt P19793). Nature of the assay: OT_NURR1_NURR1RXRa_0480: Odyssey Thera (OT) 8-hour HEK293T Protein Complementation Assay for Nurr1/retinoid X receptor (RXR) (AID 2283385). In short, it runs like this: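 Gain in fluorescent complementation signal over DMSO, measured 8 hours after chemical dosing of human kidney HEK293T cells, indicated enhanced Nurr1–RXRα association.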
Sequence of Retinoic acid receptor RXR-alpha (Homo sapiens) (P19793 whole entry, looked up): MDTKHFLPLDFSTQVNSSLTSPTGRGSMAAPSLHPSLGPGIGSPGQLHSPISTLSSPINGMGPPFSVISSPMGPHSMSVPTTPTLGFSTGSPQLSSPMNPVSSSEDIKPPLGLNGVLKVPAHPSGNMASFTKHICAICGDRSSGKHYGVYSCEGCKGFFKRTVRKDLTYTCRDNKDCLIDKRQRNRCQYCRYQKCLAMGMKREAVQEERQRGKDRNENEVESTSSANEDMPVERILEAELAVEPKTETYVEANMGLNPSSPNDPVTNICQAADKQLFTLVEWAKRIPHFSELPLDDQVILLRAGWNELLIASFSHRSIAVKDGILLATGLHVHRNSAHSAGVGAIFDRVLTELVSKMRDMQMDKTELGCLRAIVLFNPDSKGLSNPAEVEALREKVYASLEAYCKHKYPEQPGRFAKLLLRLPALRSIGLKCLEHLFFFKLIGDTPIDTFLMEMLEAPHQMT
In the case of `Nc1ccc(N)cc1`, the outcome was inactive.
Turning to `CCOCn1c(-c2ccc(Cl)cc2)c(C#N)c(Br)c1C(F)(F)F`, the AC50 is 9.59 µM (active).
Consider `COC(=O)Nc1cccc(OC(=O)Nc2cccc(C)c2)c1`, for which the call was inactive.
In the case of `Cc1cc(Cl)ccc1OCCCC(=O)O`, the outcome was inactive.
Still for that read-out and setting: for `O=C(CBr)c1ccc(O)cc1` the value was “inactive”.
As for `O=C(NC(=O)c1c(F)cccc1F)Nc1cc(Cl)c(OC(F)(F)C(F)C(F)(F)F)cc1Cl` (configuration not stated), the AC50 was 66.5 µM (active).
Turning to `Oc1cc(Cl)c(Cl)cc1Cl`, the half-maximal activity concentration (AC50) was 78.3 µM (active) and the call was inactive.
Consider `O=c1nc(O)n(Cl)c(=O)n1Cl`, for which the outcome was inactive.
On the same count and under the same terms, for `CCOc1ccc(N)cc1` the value was “inactive”; for `OCCN(CCO)CCO`, “inactive”.
As to `O=C(O)C1(c2ccc3c(c2)OC[C@H](Cc2ccc(-c4ccccc4)cc2)[C@H]3O)CCCC1`, the half-maximal activity concentration (AC50) is 76.2 µM (active) and 86.6 µM (active).
With `N#Cc1cccnc1`, the compound was classed as inactive.
On the same count and under the same terms, for `Clc1cccc(Cl)c1Cl` the value was “inactive”.
On the same count and under the same terms, for `O=c1[nH]c(=O)n(Cl)c(=O)n1Cl` the value was “inactive”; for `C=CCN=C=S`, “inactive”; for `CC(C)=CC1C(C(=O)OCc2cccc(Oc3ccccc3)c2)C1(C)C` (configuration not stated), “inactive”.
On the same count and under the same terms, for `O=C(NC(=O)c1c(F)cccc1F)Nc1ccc(Cl)cc1` the value was “inactive”.
Consider `CCOP(=S)(OCC)O/N=C(\C#N)c1ccccc1`, for which the compound was called inactive.
On the same count and under the same terms, for `CCCCCCCCCCCCOS(=O)(=O)O` the value was “inactive”; for `OCCCCO`, “inactive”; for `CCCCCCCCCCCCc1cccc(S(=O)(=O)O)c1`, “inactive”.
`COc1nn(C(=O)NS(=O)(=O)c2ccccc2OC(F)(F)F)c(=O)n1C`: the outcome was inactive.
On the same count and under the same terms, for `CN(C)C(=S)S` the value was “inactive”.
Same read-out and setting: for `Cc1cc(Cl)ccc1O` the value was “inactive”.
Turning to `O=S1(=O)OC(c2cc(Br)c(O)c(Br)c2)(c2cc(Br)c(O)c(Br)c2)c2ccccc21`, the AC50 was 71.9 µM (active).
The same measure, in the same setting: for `O=S1OC[C@@H]2[C@H](CO1)[C@]1(Cl)C(Cl)=C(Cl)[C@@]2(Cl)C1(Cl)Cl` (some centres not stated) the value was 91.8 µM (active).

As usually defined, the AC50 is the concentration at which the activity in the assay is half-maximal.
